The values that follow come from PubChem BioAssay (NCATS).

Structures are written as SMILES. Values without a mark were called inactive. Results filed as inconclusive are left out. Active and inactive are the calls of the source. Unless noted, calls come from the whole dose curve; as a rule, active = well fitted curve in the direction sought with a large enough effect; inconclusive = small, poorly fitted or top-dose-only effect, or another doubt; inactive = no such curve, though single readings can be large; an effect the other way counts as inactive or inconclusive. Some results are limits rather than exact numbers.

The target in experiment [1] is Cytochrome P450 2D6 (Homo sapiens) (UniProt P10635). As to the kind of experiment: qHTS Assay for Inhibitors and Substrates of Cytochrome P450 2D6 (AID 891).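 Note: luciferin methyl ether substrate demethylated by CYP2D6 with NADPH regeneration; nearly all actives have a fitted effect of over 60% in size.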 The method in brief: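 Luminescent read-out of luciferin formed by 5 nM human CYP2D6 demethylating 30 uM Luciferin-ME EGE (Km level) over 60 min at room temperature after NADPH regeneration addition. Data normalized to full inhibition by 1.43 uM quinidine.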
On the technique in general: In qHTS, concentration-response curves come from the screen itself.

The target in experiment [2] is Lysosomal acid glucosylceramidase (Homo sapiens) (UniProt P04062). As to the kind of experiment: Glucocerebrosidase-p2 (AID 348; in the data active = potency below about 10 µM; note: potency is the fitted concentration of half-maximal effect). Particulars: purified GBA, blue fluorogenic substrate, 40 min. A digest of the protocol:
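Normal human glucocerebrosidase (0.2 nM) with blue fluorogenic substrate (80 uM final) in citrate/phosphate pH 5.9 with 10mM sodium taurocholate, 0.01% tween-20; 40 min RT, NaOH/glycine stop; fluorescence Ex 365/Em 440; AC50 from a titration from 0.6 nM upwards.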

Experiment [3] has as its target Nuclear receptor subfamily 1 group I member 3 (Homo sapiens) (UniProt Q14994). Description: Primary qHTS for antagonist of constitutive androstane receptor (CAR) against the NCATS DSHEA and TCM libraries (AID 1794836).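 Note: HepG2 cells stably expressing hCAR with CYP2B6 luciferase reporter stimulated by CITCO.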 The method in brief:
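Antagonist mode: CAR reporter luminescence (ONE-Glo) in HepG2-CYP2B6-hCAR cells stimulated with 48 uM CITCO (final) over 24 h at 37 C, compounds titrated; viability read first by CellTiter-Fluor fluorescence.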

In experiment [4] the target is Cytochrome P450 2C9 (Homo sapiens) (UniProt P11712). As to the kind of experiment: qHTS for inhibitors of CYP2C9 against the NCATS DSHEA and TCM libraries (AID 1919973).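 Note: luminogenic pro-luciferin CYP2C9 substrate turned into luciferin with NADPH regeneration.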 The method in brief:
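Each CYP isoform and its pro-luciferin substrate, at isoform-specific final concentrations, were preincubated 15 min at RT with substances. NADPH regeneration solution (1x) started a 30-45 min reaction, and P450-Glo luminescence was read.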

The target in experiment [5] is D(1A) dopamine receptor (Homo sapiens) (UniProt P21728). As to the kind of experiment: HTS Assay for Allosteric Agonists of the Human D1 Dopamine Receptor: Primary Screen for Antagonists (AID 488983).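 Note: calcium flux response to an EC80 dopamine challenge measured with no-wash dye; nearly all actives have a fitted effect of over 65% in size.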 A digest of the protocol:
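Calcium-flux read-out in inducible HEK293 T-REx cells expressing D1, dye-loaded 30–90 min at room temperature. Kinetic reads: 180 s after compound (agonist phase), then 180 s after an EC80 dopamine challenge.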

Experiment [6] is described as follows: Validation screen for small molecules that induce genotoxicity in human embryonic kidney (HEK293T) cells expressing luciferase-tagged ELG1 (AID 493106). The method in brief: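 ELG1-luciferase reporter readout (ONE-Glo, 30 min, room temperature) after 16 hr compound treatment at 37 °C of HEK293T cells at 2,000 per well. Rising luminescence flags genotoxic stress.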

The target of experiment [7] is ATPase family AAA domain-containing protein 5 (Homo sapiens) (UniProt Q96QE3). Description: Validation screen for small molecules that inhibit ELG1-dependent DNA repair in human embryonic kidney (HEK293T) cells expressing luciferase-tagged ELG1 (AID 493107).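 Note: inhibitors lower the ELG1-luciferase luminescence signal; nearly all actives have a fitted effect of over 70% in size.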 A digest of the protocol: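 Luciferase read-out, ONE-Glo, 30 min at room temperature, follows 16 h co-exposure at 37 C of compound and the DNA-damaging agent 5-fluorouridine. Cells: HEK293T with ELG1-luciferase fusion, 2,000 per well, DMSO as vehicle.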

The nature of experiment [8]: qHTS for Inhibitors of Cell Surface uPA Generation: Validation Assay (AID 493164).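 Note: RAW 264.7 macrophage cells exposed to compound for 18 h.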 The method in brief: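 ATP-Lite luminescence read-out: ATP remains high when uPA activity-dependent LF translocation into the cytoplasm is blocked. RAW 264.7 cells, 18 h compound exposure at 37 C; 7-point titration, 2.45 nM to 38.3 uM final.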
The target in experiment [9] is Peptidyl-prolyl cis-trans isomerase NIMA-interacting 1 (Homo sapiens) (UniProt Q13526). As to the kind of experiment: qHTS Validation Assay to Find Inhibitors of Pin1 (AID 504536; active = well fitted inhibition curve with a large enough effect in the polarisation, with a control signal flat, not every such curve was filed as active; the % refers to the polarisation). A digest of the protocol:
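Fluorescence polarization competition: compounds (titration) displace HiFluor-488-labeled Pin1-1b peptide from Pin1 (0.3 uM final) in pH 7.5 HEPES buffer with DTT, 10 min at room temperature; %Activity normalized to no-enzyme wells, curves fitted.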

In experiment [10] the target is Phosphoglycerate kinase, glycosomal (Trypanosoma brucei brucei) (UniProt P07378). Description: qHTS Validation Assay to Find Inhibitors of Phosphoglycerate Kinase (AID 504547). A digest of the protocol: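 Luminescence end-point (Kinase-Glo Plus, 10 min) after a 60 min room-temperature coupled reaction. GAPDH at 100nM final supplies 1,3-BPG to PGK. Buffer: 100mM TEA pH 7.6, 5mM MgCl2, 0.01% Tween-20. Wells lacking PGK served as controls.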

Experiment [11] addresses phosphoglycerate mutase (Leishmania major) (UniProt Q4Q090). Description: qHTS Validation Assay to Find Inhibitors of Phosphoglycerate Mutase (AID 504548).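 Note: end-point luminescence from Kinase-GloPlus after the PGAM reaction.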 The method in brief:
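Inhibition of L. major PGAM was assessed by Kinase-GloPlus luminescence following a 45-minute room-temperature reaction with enzyme at 1.25nM final.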

A short description of experiment [12]: Inducers of the Endoplasmic Reticulum Stress Response (ERSR) in human glioma: Validation (AID 504836). The method in brief:
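ERSR induction read as luciferase luminescence (Bright-Glo, 10 min at room temperature) in stably transfected human U87-MG glioma cells exposed to compounds for 16 h, using GRP78 as sensor.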

The nature of experiment [13]: qHTS for Inhibitors of ATXN expression: Validation of Cytotoxic Assay (AID 588349). The method in brief:
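Cytotoxicity counter-screen: ATP-based luminescent viability (CellTiter Glo) after 72 hr exposure of HEK293 cells to a compound titration at 37 degrees C.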

Experiment [14] can be described thus: qHTS for Inhibitors of ATXN expression: Validation (AID 588378). Note: nearly all actives have a fitted effect of over 75% in size. A digest of the protocol:
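Luciferase luminescence (Bright-Glo) from an ATXN2-FFLuc HEK293 line after 24 h compound exposure at 37 °C, preceded by a CellTiter-Fluor fluorescence viability read. Serial dilutions of a reference ATXN2 inhibitor and a luciferase inhibitor served as controls.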

Experiment [15] deals with Glucagon-like peptide 1 receptor (Homo sapiens) (UniProt P43220). Description: qHTS of GLP-1 Receptor Agonists: LOPAC Validation (AID 624148).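 Note: luminescence from a luciferase reporter switched on by cAMP; higher luminescence signal means agonism.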 The method in brief: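 Agonism scored as increased luciferase luminescence driven by cAMP in HEK293 clones carrying GLP-1R. Cells settled 12 hours, received compound for 4-6 hr at 37 deg C, 5% CO2, and were read after 12 min detection reagent at RT.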

Experiment [16] is described as follows: qHTS of Nrf2 Activators: LOPAC Validation (AID 624149). The method in brief:
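Luciferase signal from ARE activation, read with Steady-Glo after 30 min at room temperature. Compounds were pin-transferred onto AREc32_Fluc cells (1000/well, OPTI-MEM/5% FBS, seeded overnight) and left 24 hr at 37 deg C.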

Experiment [17] can be described thus: HTS Assay for Allosteric Antagonists of the Human D2 Dopamine Receptor: Hit Validation in HTRF (AID 624455).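 Note: stable D1 dopamine receptor cell line scored for blocking the D1 response.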 The method in brief:
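Inhibition of the D1-mediated response was measured by HTRF. Cells used were a line stably expressing the D1 dopamine receptor.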
(In TR-FRET formats the signal depends on donor and acceptor labels being close together.)

The test system of the next experiment is CP262. Description: qHTS profiling for inhibitors of Plasmodium falciparum proliferation (AID 504749). Note: nearly all actives have a fitted effect of over 60% in size. Particulars: P. falciparum in erythrocytes, SYBR Green DNA, 72 h; series mostly up to 28.7 µM. The method in brief: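 SYBR Green fluorescence of parasite DNA, read after lysis and overnight dark incubation, measured growth over 72 h in erythrocyte culture at 0.3% parasitemia and 2.5% hematocrit. Data normalised to DMSO and 0.29 uM artemisinin, with plate-drift correction.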

Experiment [18] can be described thus: Primary qHTS for small molecule stabilizers of the endoplasmic reticulum resident proteome: Secreted ER Calcium Modulated Protein (SERCaMP) assay (AID 1508630). The method in brief:
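The SH-SY5Y reporter protocol was run at 3 concentrations up to 38.3 uM (primary) or 11 concentrations (follow-up): 16 h compound, 100 nM thapsigargin for 4 h, then extracellular luciferase luminescence.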

The nature of experiment [19]: qHTS Assay for Identification of Small Molecule Antagonists for Thrombopoietin (TPO) Signaling Pathway (AID 918). Note: potency is the fitted concentration of half-maximal effect; nearly all actives have a fitted effect of over 60% in size. Particulars: TPO-dependent cell signaling reporter, antagonist mode. The method in brief: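 Inhibition read as reduced luciferase luminescence after 24 h at 37 C in IL-3-deprived Ba/F3 cells carrying human TPO receptor and GPIIb-promoter reporter, stimulated with 26 pM TPO (final, its EC50) alongside compound.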

Sequence of Glucagon-like peptide 1 receptor (Homo sapiens) (P43220 whole entry, looked up): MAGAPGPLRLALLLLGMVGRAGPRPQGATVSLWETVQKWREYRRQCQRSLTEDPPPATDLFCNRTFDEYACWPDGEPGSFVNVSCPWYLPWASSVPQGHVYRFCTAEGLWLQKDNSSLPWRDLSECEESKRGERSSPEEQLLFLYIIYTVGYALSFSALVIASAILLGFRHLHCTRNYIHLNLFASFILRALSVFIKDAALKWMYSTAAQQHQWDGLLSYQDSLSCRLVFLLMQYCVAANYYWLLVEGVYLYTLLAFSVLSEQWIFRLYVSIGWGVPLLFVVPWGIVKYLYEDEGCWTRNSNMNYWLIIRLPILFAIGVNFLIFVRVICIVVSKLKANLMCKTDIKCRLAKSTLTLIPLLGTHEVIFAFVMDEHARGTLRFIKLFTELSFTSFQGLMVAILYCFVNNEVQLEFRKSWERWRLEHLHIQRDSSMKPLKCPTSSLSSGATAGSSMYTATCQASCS
Sequence of Phosphoglycerate kinase, glycosomal (Trypanosoma brucei brucei) (P07378 whole entry, looked up): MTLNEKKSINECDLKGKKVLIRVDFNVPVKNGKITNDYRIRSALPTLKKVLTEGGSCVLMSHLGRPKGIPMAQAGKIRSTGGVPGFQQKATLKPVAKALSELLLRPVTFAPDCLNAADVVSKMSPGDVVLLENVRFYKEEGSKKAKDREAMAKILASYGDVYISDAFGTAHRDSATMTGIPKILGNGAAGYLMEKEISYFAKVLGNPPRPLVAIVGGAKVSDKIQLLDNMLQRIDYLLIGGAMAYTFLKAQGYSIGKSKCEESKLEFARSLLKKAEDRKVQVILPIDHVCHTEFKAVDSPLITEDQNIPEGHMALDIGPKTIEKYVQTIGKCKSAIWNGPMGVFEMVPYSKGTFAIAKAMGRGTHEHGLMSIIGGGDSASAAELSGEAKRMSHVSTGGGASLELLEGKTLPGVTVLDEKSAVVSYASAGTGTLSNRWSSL
Sequence of phosphoglycerate mutase (Leishmania major) (Q4Q090 1-553): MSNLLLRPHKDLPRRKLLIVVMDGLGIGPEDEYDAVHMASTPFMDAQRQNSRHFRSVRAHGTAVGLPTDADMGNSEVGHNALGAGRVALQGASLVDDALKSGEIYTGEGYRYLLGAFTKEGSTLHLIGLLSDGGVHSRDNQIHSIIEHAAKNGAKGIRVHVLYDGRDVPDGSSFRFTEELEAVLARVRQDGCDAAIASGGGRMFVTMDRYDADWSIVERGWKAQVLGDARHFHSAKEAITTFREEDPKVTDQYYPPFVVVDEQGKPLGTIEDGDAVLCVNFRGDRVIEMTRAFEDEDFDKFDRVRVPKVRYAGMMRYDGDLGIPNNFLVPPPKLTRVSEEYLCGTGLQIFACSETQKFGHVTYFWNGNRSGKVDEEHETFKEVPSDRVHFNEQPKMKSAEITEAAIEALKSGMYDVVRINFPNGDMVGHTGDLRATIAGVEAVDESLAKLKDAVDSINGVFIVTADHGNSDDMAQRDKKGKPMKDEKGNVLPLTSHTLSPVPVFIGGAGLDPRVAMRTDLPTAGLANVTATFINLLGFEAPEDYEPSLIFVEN
Sequence of ATPase family AAA domain-containing protein 5 (Homo sapiens) (Q96QE3 whole entry, looked up, the tested form may be a part): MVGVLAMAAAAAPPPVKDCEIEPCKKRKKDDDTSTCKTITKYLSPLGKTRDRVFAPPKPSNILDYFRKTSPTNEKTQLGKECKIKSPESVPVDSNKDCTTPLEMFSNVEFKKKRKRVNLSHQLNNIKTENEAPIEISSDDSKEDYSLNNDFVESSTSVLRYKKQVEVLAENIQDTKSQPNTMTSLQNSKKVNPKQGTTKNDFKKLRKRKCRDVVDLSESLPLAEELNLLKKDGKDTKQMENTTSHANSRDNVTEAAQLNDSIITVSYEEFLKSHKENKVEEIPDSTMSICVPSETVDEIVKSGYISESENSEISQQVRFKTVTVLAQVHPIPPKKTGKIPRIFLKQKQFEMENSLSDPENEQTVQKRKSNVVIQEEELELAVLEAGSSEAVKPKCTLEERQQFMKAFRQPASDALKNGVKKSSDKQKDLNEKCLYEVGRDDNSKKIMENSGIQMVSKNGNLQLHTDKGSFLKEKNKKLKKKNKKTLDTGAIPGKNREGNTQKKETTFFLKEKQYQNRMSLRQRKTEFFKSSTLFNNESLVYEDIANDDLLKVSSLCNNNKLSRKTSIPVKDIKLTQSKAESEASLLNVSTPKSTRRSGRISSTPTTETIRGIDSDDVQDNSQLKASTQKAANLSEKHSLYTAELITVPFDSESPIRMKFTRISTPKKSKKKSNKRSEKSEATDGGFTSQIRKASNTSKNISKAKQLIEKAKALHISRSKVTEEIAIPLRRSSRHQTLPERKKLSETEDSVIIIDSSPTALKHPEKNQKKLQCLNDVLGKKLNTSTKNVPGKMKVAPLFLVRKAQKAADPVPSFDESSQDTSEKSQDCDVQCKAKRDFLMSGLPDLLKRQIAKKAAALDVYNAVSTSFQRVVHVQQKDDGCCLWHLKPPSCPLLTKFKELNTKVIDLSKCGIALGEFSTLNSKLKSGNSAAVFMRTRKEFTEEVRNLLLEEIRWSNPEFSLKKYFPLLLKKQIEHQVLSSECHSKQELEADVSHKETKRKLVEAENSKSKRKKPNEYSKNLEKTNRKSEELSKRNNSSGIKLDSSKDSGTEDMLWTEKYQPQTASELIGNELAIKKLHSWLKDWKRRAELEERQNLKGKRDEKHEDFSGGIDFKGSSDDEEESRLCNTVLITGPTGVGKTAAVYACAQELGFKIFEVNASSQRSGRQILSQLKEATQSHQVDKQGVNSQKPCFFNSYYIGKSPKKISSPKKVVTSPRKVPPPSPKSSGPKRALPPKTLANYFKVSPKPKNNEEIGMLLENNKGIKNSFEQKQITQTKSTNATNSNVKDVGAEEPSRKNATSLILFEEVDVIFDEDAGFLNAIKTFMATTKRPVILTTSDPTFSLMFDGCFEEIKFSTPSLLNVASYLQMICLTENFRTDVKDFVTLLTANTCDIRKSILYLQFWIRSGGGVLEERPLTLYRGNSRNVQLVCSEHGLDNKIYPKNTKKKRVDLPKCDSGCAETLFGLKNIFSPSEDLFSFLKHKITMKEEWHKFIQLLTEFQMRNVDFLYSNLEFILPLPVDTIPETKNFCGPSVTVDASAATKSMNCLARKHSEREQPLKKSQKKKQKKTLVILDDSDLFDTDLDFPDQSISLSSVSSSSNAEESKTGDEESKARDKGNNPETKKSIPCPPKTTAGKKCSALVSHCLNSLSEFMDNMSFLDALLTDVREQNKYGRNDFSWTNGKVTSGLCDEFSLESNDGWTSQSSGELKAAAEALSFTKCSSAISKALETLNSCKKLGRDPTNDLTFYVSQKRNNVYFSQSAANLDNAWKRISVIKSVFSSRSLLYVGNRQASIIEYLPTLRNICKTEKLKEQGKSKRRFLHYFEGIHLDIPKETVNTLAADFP
Sequence of D(1A) dopamine receptor (Homo sapiens) (P21728 whole entry, looked up): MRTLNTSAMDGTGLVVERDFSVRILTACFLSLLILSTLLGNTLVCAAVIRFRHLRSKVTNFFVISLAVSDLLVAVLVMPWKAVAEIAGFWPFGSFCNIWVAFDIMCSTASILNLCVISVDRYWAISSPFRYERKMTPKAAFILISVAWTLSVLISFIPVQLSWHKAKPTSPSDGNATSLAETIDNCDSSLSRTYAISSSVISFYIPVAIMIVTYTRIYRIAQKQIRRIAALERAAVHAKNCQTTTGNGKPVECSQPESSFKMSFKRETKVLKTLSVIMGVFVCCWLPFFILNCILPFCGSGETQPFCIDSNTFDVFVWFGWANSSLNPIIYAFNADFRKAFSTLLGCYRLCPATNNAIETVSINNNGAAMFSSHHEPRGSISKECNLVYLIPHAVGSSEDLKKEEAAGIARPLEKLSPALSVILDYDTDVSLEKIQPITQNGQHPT
Sequence of Peptidyl-prolyl cis-trans isomerase NIMA-interacting 1 (Homo sapiens) (Q13526 whole entry, looked up): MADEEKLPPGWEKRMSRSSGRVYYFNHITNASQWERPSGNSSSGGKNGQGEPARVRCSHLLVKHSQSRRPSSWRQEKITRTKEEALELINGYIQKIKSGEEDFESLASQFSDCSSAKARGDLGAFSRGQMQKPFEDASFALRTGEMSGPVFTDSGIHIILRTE
Sequence of Lysosomal acid glucosylceramidase (Homo sapiens) (P04062 whole entry, looked up): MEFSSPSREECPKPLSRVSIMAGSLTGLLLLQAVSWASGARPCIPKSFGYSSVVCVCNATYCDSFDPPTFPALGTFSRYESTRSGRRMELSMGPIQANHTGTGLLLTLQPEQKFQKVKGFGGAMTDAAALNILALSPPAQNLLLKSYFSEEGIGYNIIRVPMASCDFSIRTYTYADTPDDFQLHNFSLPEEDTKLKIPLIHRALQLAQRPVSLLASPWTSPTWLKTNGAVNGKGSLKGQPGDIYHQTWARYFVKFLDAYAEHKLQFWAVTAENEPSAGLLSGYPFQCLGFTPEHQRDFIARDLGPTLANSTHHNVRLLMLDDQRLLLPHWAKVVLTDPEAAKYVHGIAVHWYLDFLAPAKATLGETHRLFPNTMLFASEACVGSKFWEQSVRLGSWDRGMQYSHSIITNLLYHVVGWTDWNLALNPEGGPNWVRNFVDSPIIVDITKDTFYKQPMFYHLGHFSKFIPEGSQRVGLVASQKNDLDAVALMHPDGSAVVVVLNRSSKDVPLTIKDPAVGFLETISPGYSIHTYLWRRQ
Sequence of Cytochrome P450 2D6 (Homo sapiens) (P10635 whole entry, looked up): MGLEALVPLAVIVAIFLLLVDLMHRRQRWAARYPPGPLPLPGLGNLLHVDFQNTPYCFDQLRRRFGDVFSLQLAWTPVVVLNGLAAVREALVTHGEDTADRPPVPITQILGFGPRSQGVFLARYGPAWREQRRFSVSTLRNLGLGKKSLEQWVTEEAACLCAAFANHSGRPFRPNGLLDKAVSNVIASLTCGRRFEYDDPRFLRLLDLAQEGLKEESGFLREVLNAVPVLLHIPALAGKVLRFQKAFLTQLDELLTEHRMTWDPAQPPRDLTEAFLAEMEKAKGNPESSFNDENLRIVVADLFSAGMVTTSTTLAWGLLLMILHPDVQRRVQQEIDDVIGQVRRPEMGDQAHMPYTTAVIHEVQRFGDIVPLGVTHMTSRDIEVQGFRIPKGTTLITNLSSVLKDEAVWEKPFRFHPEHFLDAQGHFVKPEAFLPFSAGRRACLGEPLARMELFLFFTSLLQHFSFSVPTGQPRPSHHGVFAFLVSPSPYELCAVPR

Consider `CN(C)[C@@H]1C(=O)C(C(N)=O)=C(O)[C@]2(O)C(=O)C3=C(O)c4c(O)cccc4[C@@](C)(O)[C@@H]3C[C@@H]12`, for which the Potency result in experiment [1] is “inactive”.
For the molecule `CC(C)(O)/C=C\C(=O)[C@](C)(O)[C@H]1[C@H](O)C[C@]2(C)[C@@H]3CC=C4[C@@H](C=C(O)C(=O)C4(C)C)[C@]3(C)C(=O)C[C@@]12C`, in experiment [2], the Potency was > 11.4 µM.
As to `N#CC(O[C@@H]1O[C@H](CO[C@@H]2O[C@H](CO)[C@@H](O)[C@H](O)[C@H]2O)[C@@H](O)[C@H](O)[C@H]1O)c1ccccc1` (stereo partly specified), the Potency entry in experiment [3] and in experiment [4] was “inactive” throughout.
Consider `C[C@H]1C2Cc3ccc(O)cc3[C@]1(C)CCN2CC1CC1`, for which the molecule was classed as inactive in experiment [5], in [6], in experiment [8], in experiment [9], in experiment [10] and in experiment [11]. Moreover, the outcome in experiment [12], in experiment [13], in [14], in experiment [15], in experiment [16] and in experiment [17] was inactive. Moreover, in experiment [7], the Potency entry was “inactive”.
In the case of `CC(C)(O)C1C2OC(=O)C1[C@]1(O)C[C@H]3O[C@]34C(=O)O[C@H]2[C@]14C` (stereo partly specified) (tested in a mixture with another compound), in the experiment on CP262, the Potency entry is “inactive”.
Consider `CC[C@@H](CO)NC(=O)[C@H]1C=C2c3cccc4c3c(cn4C)C[C@H]2N(C)C1`, for which the result in experiment [18] was inactive.
Consider `CCCC[N+]1(C)C2CC(OC(=O)C(CO)c3ccccc3)CC1C1OC12` (stereo unspecified), for which the Potency result in the experiment on CP262 was “inactive”.
For `O=C1/C(=C\c2ccccc2)C[C@@]2(O)[C@H]3Cc4ccc(O)c5c4[C@@]2(CCN3CC2CC2)[C@H]1O5`, the outcome in experiment [18] was inactive.
On to `CC12CCC3C(CCC4=C(O)C(=O)CCC43C)C1CCC2=O` (stereo unspecified), for which the molecule was called inactive in experiment [5], in experiment [6], in experiment [8], in [9], in experiment [10] and in [11]. The molecule was classed as inactive in [12], in experiment [13], in experiment [14], in experiment [15], in [16] and in [17]. Further, the Potency entry in experiment [7] was “inactive”.
As to `NCC#Cc1ccccc1`, the Potency in [19] is 6.31 µM (active).
Still for that read-out and setting: the same measure for `CCCCN1C2CCC1CC(OC(c1ccc(F)cc1)c1ccc(F)cc1)C2` (stereo unspecified): 10 µM (active).
